Compound activity: PubChem, National Center for Advancing Translational Sciences (NCATS)
HTT aggregate = inhibitors of mutant huntingtin aggregate formation in PC12 cells; PC12 HttQ103-GFP aggregates, Acumen cytometry, 40 h; Potency, µM (top dose mostly 46.1 µM), most hits filed as inhibitors; 220,000 compounds, 1.1% hits; also: nearly all actives have a fitted effect of over 60% in size
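Huntingtin Q103 exon 1–GFP aggregates in induced PC12 cells (100 nM tebufenozide) were quantified by cytometry from lysates, with compounds dosed in titration.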
HTT ATP protect = protects HTT-Q103 PC12 cells, measured by ATP; PC12 HTT-Q103 induced, cytoprotection, ATP luminescence, 40 h; Potency, µM (highest dose often 56.4 µM), usual class: activators; 230,000 compounds, 0.14% hits; AID 1471; also: nearly all actives have a fitted effect of over 45% in size
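Compounds were screened for protection of PC12 cells against cell death after tebufenozide induction (100 nM final) of mutant Huntingtin exon 1 (Q103) fused to GFP.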
ALDH1A1 block = blocks purified human ALDH1A1 activity; P00352; Purified ALDH1A1, NADH fluorescence, propionaldehyde substrate; Potency, µM (highest dose often 75.3 µM), usual class: inhibitors; 220,000 compounds, 7.3% hits; AID 1030; active = well fitted inhibition curve with a large enough effect, not every such curve was filed as active; inconclusive = small, poorly fitted or top-dose-only effect, or another doubt; inactive = no such curve, though single readings can be large or run the other way
CBFb RUNX1 block = CBF-beta/RUNX1 interaction disruption; AlphaScreen CBFb-His/RUNX1-biotin binding, biochemical; Potency, µM (titrated, usually from 59.8 µM), most hits filed as inhibitors; 230,000 tested, under 10 active; AID 1477
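Proteins preincubated together for 20 min at RT before compound addition; 15 min later, nickel and streptavidin beads were added and left 90 min prior to AlphaScreen measurement.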
HPGD block = blocks human HPGD enzyme activity | P15428 | purified HPGD, NADH fluorescence kinetic, PGE2 substrate | Potency, µM, usual class: inhibitors | 150,000 compounds, 4.3% hits | AID 894; active = well fitted inhibition curve with a large enough effect, not every such curve was filed as active; inconclusive = small, poorly fitted or top-dose-only effect, or another doubt; inactive = no such curve, though single readings can be large or run the other way
Target sequence (P15428 whole entry, looked up): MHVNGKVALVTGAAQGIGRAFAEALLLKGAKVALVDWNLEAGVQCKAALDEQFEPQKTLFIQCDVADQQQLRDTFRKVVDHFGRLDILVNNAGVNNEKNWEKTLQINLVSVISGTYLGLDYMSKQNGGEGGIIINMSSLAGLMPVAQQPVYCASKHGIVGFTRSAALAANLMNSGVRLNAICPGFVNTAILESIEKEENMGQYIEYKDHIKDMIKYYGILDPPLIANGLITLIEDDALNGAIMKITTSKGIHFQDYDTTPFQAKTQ
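NADH formation kinetics: reaction with 30 uM PGE2 and 1 mM NAD+ (final), 20 nM enzyme, Tris-HCl pH 8 with Tween 20, after 15 min compound preincubation at room temperature. Fluorescence change, last versus first of five reads.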
KDM4E inh = blocks human JMJD2E demethylase activity. B2RXH2. JMJD2E catalytic domain, FDH-coupled NADH fluorescence (FDH is formaldehyde dehydrogenase). Potency, µM (titrated, usually from 57.1 µM), hits mostly inhibitors. 230,000 compounds, 1.6% hits. AID 2147; active = well fitted inhibition curve with a large enough effect, not every such curve was filed as active; inconclusive = small, poorly fitted or top-dose-only effect, or another doubt; inactive = no such curve, though single readings can be large or run the other way; also: nearly all actives have a fitted effect of over 50% in size
Target sequence (B2RXH2 1-337 limits assumed): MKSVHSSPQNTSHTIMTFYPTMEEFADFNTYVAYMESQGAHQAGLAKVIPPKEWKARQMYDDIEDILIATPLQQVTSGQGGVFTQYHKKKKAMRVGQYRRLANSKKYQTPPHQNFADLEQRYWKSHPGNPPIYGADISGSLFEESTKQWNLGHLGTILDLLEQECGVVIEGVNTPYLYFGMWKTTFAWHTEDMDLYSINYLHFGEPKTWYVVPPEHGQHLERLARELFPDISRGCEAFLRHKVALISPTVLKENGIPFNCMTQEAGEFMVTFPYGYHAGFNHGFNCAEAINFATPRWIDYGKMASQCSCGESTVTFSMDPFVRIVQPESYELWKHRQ
Of the large screens only hits and unclear results are named; the others gave an inactive call. Compounds with a hit are over-represented: about 9.8% of the library has one in this group of screens. Unless noted, calls follow the shape of the dose curve; as a rule, active = well fitted curve in the direction sought with a large enough effect; inconclusive = small, poorly fitted or top-dose-only effect, or another doubt; inactive = no such curve, though single readings can be large; an effect the other way counts as inactive or inconclusive.

CCOCCn1c(N2CCCN(C)CC2)nc2ccccc21	none (no result: ALDH1A1 block, CBFb RUNX1 block, HPGD block, KDM4E inh)
CCN1/C(=C/c2ccc3cc(C)ccc3[n+]2CC)Sc2cc(C)ccc21	HTT aggregate 1µM, ALDH1A1 block inconclusive, KDM4E inh inconclusive (no result: HPGD block)
CCCC(=O)N1CCN(c2ccc(NC(=O)c3ccc([N+](=O)[O-])o3)cc2Cl)CC1	HTT aggregate inconclusive, HTT ATP protect inconclusive, ALDH1A1 block 18µM (no result: HPGD block)
CCOC(=O)C1CCCN(C(=O)c2csc(-c3ccc4c(c3)CCO4)n2)C1 (stereo not drawn)	KDM4E inh inconclusive (no result: ALDH1A1 block, HPGD block)
COc1ccc(S(=O)(=O)N(C)c2ccc(C(=O)NCC3CCCO3)cc2)cc1 (stereo not drawn)	HPGD block 2.8µM
S=C(c1ccc(-c2ccc(Cl)c(Cl)c2)o1)N1CCOCC1	ALDH1A1 block 8.9µM, CBFb RUNX1 block inconclusive, HPGD block 25µM
CCCCCCCCCCCCCCCCCCO	HTT ATP protect inconclusive (no result: KDM4E inh)
CC(C)Cn1cc(C(=O)NCc2cccs2)c2c3ccccc3n(C)c2c1=O	ALDH1A1 block 1µM (no result: HPGD block)
CN(Cc1cccc(F)c1)C(=O)c1ccc(S(=O)(=O)C(F)F)cc1	ALDH1A1 block inconclusive, HPGD block 32µM
O=C(Cn1ncc(Cl)c(Cl)c1=O)c1ccc(Cl)cc1	HTT aggregate inconclusive, ALDH1A1 block 8.9µM
Cc1cc(C)[n+](C)n1CC(O)Cn1c2ccccc2c2ccccc21 (stereo not drawn)	none (no result: HPGD block)
C[C@@H]1C=C(C(=O)NC2CC2)O[C@H](OCc2ccc(CO)cc2)C1	none (no result: ALDH1A1 block, HPGD block)
O=S(=O)(Nc1cc(Sc2cccc3cccnc23)c(O)c2ccccc12)c1ccc(F)cc1	HTT aggregate 22µM, ALDH1A1 block 28µM, HPGD block 1.3µM, KDM4E inh 28µM (no result: HTT ATP protect, CBFb RUNX1 block)
CN=c1scc(C)n1/N=C/c1ccc(O)c(O)c1O	ALDH1A1 block 3.2µM, CBFb RUNX1 block inconclusive, HPGD block 7.1µM, KDM4E inh 7.9µM
CCOc1ccccc1NC1=C(Cl)C(=O)N(c2ccc(OC)cc2)C1=O	none
CN(C)S(=O)(=O)c1cccc(NC(=S)Nc2ccc3cn[nH]c3c2)c1	ALDH1A1 block 22µM (no result: HPGD block)
Cc1cc(C)n2c(SCC(=O)Nc3ccccc3)nnc2n1	none
O=C(CSc1nnnn1C1CCCCC1)Nc1ccccc1F	ALDH1A1 block 3.98µM (no result: HTT aggregate, HTT ATP protect, HPGD block)
CCCCc1nc2c(c3c1C[C@H](C)OC3)CN(S(=O)(=O)c1ccc(C)cc1)CC2	none (no result: HTT aggregate)
CC12CCC(C(=O)NCc3ccccc3)(OC1=O)C2(C)C (stereo not drawn)	none
Cc1ccc(NC(=O)/C(C#N)=N/Nc2ccc(C(=O)O)cc2)c(C)c1	none (no result: ALDH1A1 block, HPGD block)
CC12CCC(C(=O)NCc3ccc4c(c3)OCO4)(OC1=O)C2(C)C (stereo not drawn)	ALDH1A1 block inconclusive, HPGD block 32µM
COc1ccc(C(=O)NNc2ccccc2)cc1	ALDH1A1 block 28µM, KDM4E inh inconclusive
COc1c(C)cccc1C(=O)Nc1ccc(N2CCOCC2)c(Cl)c1	none
CCOC(=O)CNc1c(-c2ccccc2)nc2ccc(Cl)cn12	ALDH1A1 block inconclusive, HPGD block inconclusive
Cc1ccc(S(=O)(=O)NC(C)(C)CSc2nncn2N)cc1	HTT aggregate 2.8µM, HTT ATP protect inconclusive
O=C(CNC(=O)c1cccc(F)c1)N/N=C/c1cc(Br)ccc1OC(=O)/C=C/c1ccco1	HTT aggregate 8.9µM, ALDH1A1 block inconclusive (no result: HTT ATP protect)
CCOc1ccccc1/C=N/Nc1nc2c(N)ncnc2n1[C@H]1O[C@@H](CO)[C@H](O)[C@@H]1O	none (no result: ALDH1A1 block, HPGD block)
CCOc1ccccc1NC(=S)N1CCN(c2nc(-c3ccc(F)cc3)cs2)CC1	none (no result: HTT aggregate, HTT ATP protect, HPGD block)
CCc1ccc(NC(=O)c2cnn(-c3ccccc3)c2C)cc1	HPGD block 2.5µM (no result: HTT ATP protect)
COC(=O)c1cnc(SCc2ccc(C)cc2)n1C	HTT ATP protect inconclusive (no result: HPGD block)
CC(C)c1ncc(S(=O)(=O)c2ccc(C(F)(F)F)cn2)c(N)n1	none (no result: HPGD block)
COCC(=O)Nc1nnc(C2CCCCC2)s1	ALDH1A1 block inconclusive
S=c1[nH]nc(-c2ccco2)n1/N=C/c1cccc(Cl)c1Cl	HPGD block 2µM, KDM4E inh inconclusive
Nc1nc(SCC(=O)N2CCc3ccccc3C2)[nH]c(=O)c1-c1ccccc1	ALDH1A1 block 22.4µM
CCOC(=O)C1CCCN(C(c2ccccn2)c2c(C)[nH]c3ccccc23)C1 (stereo not drawn)	ALDH1A1 block inconclusive, KDM4E inh inconclusive (no result: HPGD block)
N#CC(C#N)=C1C=CC=CN1/C(=C\c1ccccc1Cl)C(=O)c1ccccc1	HTT aggregate inconclusive, ALDH1A1 block inconclusive, HPGD block 7.9µM, KDM4E inh inconclusive (no result: HTT ATP protect)
CCOc1ccc(N(CC(=O)NCC2CCCO2)C(=O)CCC(=O)Nc2nccs2)cc1 (stereo not drawn)	KDM4E inh inconclusive (no result: HPGD block)
CCc1ccc(C(=O)CC2(O)C(=O)N(CN3CCOCC3)c3ccccc32)cc1 (stereo not drawn)	none
Cc1ccccc1OCCc1c(C)[nH]c(=S)[nH]c1=O	ALDH1A1 block 20µM (no result: HPGD block)
COc1cccc(C2CC(=O)N3CN(c4ccccc4F)CSC3=C2C#N)c1 (stereo not drawn)	ALDH1A1 block 25µM, HPGD block inconclusive, KDM4E inh inconclusive
CC[C@@H]1OC(=O)[C@H](C)[C@H](O[C@@H]2C[C@](C)(OC)[C@H](O)[C@H](C)O2)[C@H](C)[C@H](O[C@@H]2O[C@@H](C)C[C@@H](N(C)C)[C@@H]2O)[C@](C)(O)C[C@H](C)[C@@H]2N[C@H](COCCOC)O[C@H]([C@@H]2C)[C@]1(C)O	none (no result: HTT aggregate)
COc1cccc(CN2CCNC(=O)C2CC(=O)N(C)CCc2ccccn2)c1OC (stereo not drawn)	none (no result: HPGD block)
Cc1ccsc1C(=O)NNC(=O)C1CCCCC1C(=O)O (stereo not drawn)	ALDH1A1 block 22.4µM
Cc1ccc(S(=O)(=O)Nc2ccc(NC(=O)c3cccs3)cc2)cc1	ALDH1A1 block 28.2µM (no result: HPGD block)
O=C(Nc1ccc(F)cc1)c1sc(Cl)nc1-c1ccccc1	HTT ATP protect inconclusive
Cn1c(=O)[nH]c(=O)c2c1nc(NCCCO)n2CCOc1ccccc1	none (no result: HPGD block)
O=C(CN(Cc1ccccc1)S(=O)(=O)c1ccc(Br)cc1)NCc1ccco1	ALDH1A1 block 13µM
NC(N)=N[C@@H]1C(O)[C@H](N=C(N)N)[C@@H](O)C(O)[C@H]1O (stereo partly drawn)	none (no result: HTT aggregate, CBFb RUNX1 block, KDM4E inh)
Cc1ccc(C(=O)C2=C(O)C(=O)N(c3ncccn3)C2c2ccc(F)cc2)o1 (stereo not drawn)	none (no result: ALDH1A1 block, HPGD block)
Cc1nc2cnc(N3CCNCC3)nc2n(-c2ccccc2)c1=O	ALDH1A1 block inconclusive, HPGD block inconclusive (no result: HTT aggregate, CBFb RUNX1 block, KDM4E inh)
S=C(NCc1ccco1)Nc1ccc(Br)cc1Cl	ALDH1A1 block inconclusive (no result: HPGD block)
Cc1sc(NC(=O)c2ccc(F)cc2)c(CN2CCCCCC2)c1C	ALDH1A1 block 10µM, KDM4E inh inconclusive
COc1ccc(Nc2ncnc3c2cnn3Cc2ccccc2)cc1OC	HTT aggregate inconclusive, ALDH1A1 block 8.9µM (no result: HPGD block)
